{
  "source": "the supplement of paper PMC13380429",
  "data": [
    {"system": "Vero E6 infected with SARS-CoV-2", "experiment": "inhibition of SARS-CoV-2 cytopathic effect; higher = more antiviral protection, active = above 15", "conditions": "8.33 nM; 48 h", "values": [
      {"smiles": "C#C[C@]1(O)CC[C@H]2[C@@H]3CCc4cc(OC5CCCC5)ccc4[C@H]3CC[C@@]21C", "note": "[quinestrol]", "inhibition of SARS-CoV-2 cytopathic effect": "-1.33% (inactive)"},
      {"smiles": "COc1ccccc1OC(=O)C(C)c1ccc(CC(C)C)cc1", "note": "(stereo not drawn) [metoxibutropate]", "inhibition of SARS-CoV-2 cytopathic effect": "-2.87% (inactive)"},
      {"smiles": "CC[C@]1(O)C[C@@H]2CN(CCc3c([nH]c4ccccc34)[C@@](C(=O)OC)(c3cc4c(cc3OC)N(C)[C@H]3[C@@](O)(C(N)=O)[C@H](O)[C@]5(CC)C=CCN6CC[C@]43[C@@H]65)C2)C1", "note": "[vindesine]", "inhibition of SARS-CoV-2 cytopathic effect": "0.16% (inactive)"},
      {"smiles": "CNC(=O)[C@H](Cc1c[nH]c2ccccc12)NC(=O)[C@@H](CC(=O)NO)CC(C)C", "note": "[ilomastat]", "inhibition of SARS-CoV-2 cytopathic effect": "1.87% (inactive)"},
      {"smiles": "N#CC1(c2ccc(NC(=O)c3cccnc3NCc3ccncc3)cc2)CCCC1", "note": "[apatinib]", "inhibition of SARS-CoV-2 cytopathic effect": "0.67% (inactive)"},
      {"smiles": "CN1[C@@H]2CC[C@H]1C[C@@H](OC(=O)C(CO)c1ccccc1)C2", "note": "(stereo partly drawn)", "inhibition of SARS-CoV-2 cytopathic effect": "-2.93% (inactive)"},
      {"smiles": "Cc1cccc(/C=N/Nc2cc(N3CCOCC3)n3nc(-c4ccncc4)cc3n2)c1", "inhibition of SARS-CoV-2 cytopathic effect": "4.2% (inactive)"},
      {"smiles": "OC[C@H]1O[C@H](O[C@]2(CCl)O[C@H](CCl)[C@@H](O)[C@@H]2O)[C@H](O)[C@@H](O)[C@H]1Cl", "note": "[sucralose]", "inhibition of SARS-CoV-2 cytopathic effect": "0.58% (inactive)"},
      {"smiles": "O=C(/C=C/c1ccc(O)c(O)c1)O[C@H](Cc1ccc(O)c(O)c1)C(=O)O", "note": "[rosmarinic-acid]", "inhibition of SARS-CoV-2 cytopathic effect": "3.5% (inactive)"},
      {"smiles": "Clc1cccc(C(c2ccc3[nH]cnc3c2)n2ccnc2)c1", "note": "(stereo not drawn) [liarozole]", "inhibition of SARS-CoV-2 cytopathic effect": "3.78% (inactive)"},
      {"smiles": "CN(C)CCCCSC(=N)N", "inhibition of SARS-CoV-2 cytopathic effect": "-3.4% (inactive)"},
      {"smiles": "COc1cc2c(Nc3ccc(Cl)c(Cl)c3F)ncnc2cc1OC[C@@H]1C[C@@H]2CN(C)C[C@@H]2C1", "inhibition of SARS-CoV-2 cytopathic effect": "-2.66% (inactive)"},
      {"smiles": "CCCCCCCCCCCCCC(=O)OC(C)C", "note": "[isopropyl-myristate]", "inhibition of SARS-CoV-2 cytopathic effect": "0.41% (inactive)"},
      {"smiles": "N#Cc1c(N)nc(SCc2ncc[nH]2)c(C#N)c1-c1ccc(O)cc1", "inhibition of SARS-CoV-2 cytopathic effect": "-2.41% (inactive)"},
      {"smiles": "CN(C)C(=O)Oc1cccc([N+](C)(C)C)c1", "note": "[neostigmine]", "inhibition of SARS-CoV-2 cytopathic effect": "0.51% (inactive)"},
      {"smiles": "COC(=O)c1c(C)[nH]c(C)c1C(=O)c1ccccc1Cc1ccccc1", "inhibition of SARS-CoV-2 cytopathic effect": "-1.02% (inactive)"},
      {"smiles": "NC(=O)c1ccc([N+](=O)[O-])cc1Cl", "note": "[aklomide]", "inhibition of SARS-CoV-2 cytopathic effect": "0.27% (inactive)"},
      {"smiles": "O=C(Nc1cc(Cl)cc(Cl)c1O)c1c(O)c(Cl)cc(Cl)c1Cl", "note": "[oxyclozanide]", "inhibition of SARS-CoV-2 cytopathic effect": "-0.46% (inactive)"},
      {"smiles": "CCCNC(C)(C)COC(=O)c1ccccc1", "note": "[meprylcaine]", "inhibition of SARS-CoV-2 cytopathic effect": "-2.34% (inactive)"},
      {"smiles": "Cc1noc(NS(=O)(=O)c2ccc(N)cc2)c1C", "note": "[sulfafurazole]", "inhibition of SARS-CoV-2 cytopathic effect": "-1.19% (inactive)"},
      {"smiles": "[O-][n+]1cccc(CO)c1", "note": "[mepiroxol]", "inhibition of SARS-CoV-2 cytopathic effect": "-0.73% (inactive)"},
      {"smiles": "Cc1ccccc1N1CCN(CCc2nnc3n2CCCC3)CC1", "note": "[dapiprazole]", "inhibition of SARS-CoV-2 cytopathic effect": "-2.22% (inactive)"},
      {"smiles": "Cn1c(=O)n(-c2ccc(C(C)(C)C#N)cc2)c2c3cc(-c4cnc5ccccc5c4)ccc3ncc21", "inhibition of SARS-CoV-2 cytopathic effect": "-0.22% (inactive)"},
      {"smiles": "C[N+](C)(C)CCCCCC[N+](C)(C)C", "note": "[hexamethonium]", "inhibition of SARS-CoV-2 cytopathic effect": "1.65% (inactive)"},
      {"smiles": "COc1cc(O)c2c(c1)C(=O)c1cc(C)cc(O)c1C2=O", "note": "[rheochrysidin]", "inhibition of SARS-CoV-2 cytopathic effect": "1.62% (inactive)"},
      {"smiles": "CC(=O)c1ccc(NS(C)(=O)=O)c(Oc2ccc(F)cc2F)c1", "inhibition of SARS-CoV-2 cytopathic effect": "0.47% (inactive)"},
      {"smiles": "Cc1cc(-c2nc(C(=O)Nc3cn(C4CCOCC4)nc3C(N)=O)co2)ccn1", "inhibition of SARS-CoV-2 cytopathic effect": "-3.32% (inactive)"},
      {"smiles": "CC(C)C[C@@H](C(=O)N[C@H](C(=O)OC1CCCC1)c1ccccc1)[C@H](O)C(=O)NO", "note": "[tosedostat]", "inhibition of SARS-CoV-2 cytopathic effect": "6.05% (inactive)"},
      {"smiles": "C[C@H](CCC(=O)O)[C@H]1CC[C@H]2[C@@H]3CC[C@@H]4C[C@H](O)CC[C@]4(C)[C@H]3C[C@H](O)[C@]12C", "note": "[deoxycholic-acid]", "inhibition of SARS-CoV-2 cytopathic effect": "0.25% (inactive)"},
      {"smiles": "C[C@H](c1ccc2ccc(OC3CCC(C(F)(F)F)CC3)c(C(F)(F)F)c2c1)N1C2CCC1CC(C(=O)O)C2", "note": "(stereo partly drawn) [autotaxin-modulator-1]", "inhibition of SARS-CoV-2 cytopathic effect": "-0.49% (inactive)"},
      {"smiles": "c1ccc2c(CC3=NCCN3)cccc2c1", "note": "[naphazoline]", "inhibition of SARS-CoV-2 cytopathic effect": "0.66% (inactive)"},
      {"smiles": "COC(=O)c1ccc(O)cc1", "note": "[methylparaben]", "inhibition of SARS-CoV-2 cytopathic effect": "0.03% (inactive)"},
      {"smiles": "CC[C@H](c1ccc(O)cc1)[C@@H](CC)c1ccc(O)cc1", "note": "[hexestrol]", "inhibition of SARS-CoV-2 cytopathic effect": "-0.58% (inactive)"},
      {"smiles": "Nc1nc(=O)[nH]cc1F", "note": "[flucytosine]", "inhibition of SARS-CoV-2 cytopathic effect": "-2.1% (inactive)"},
      {"smiles": "FC(F)(F)c1ccc(CNc2ccc(Cc3c[nH]c4ncc(Cl)cc34)cn2)cn1", "note": "[pexidartinib]", "inhibition of SARS-CoV-2 cytopathic effect": "3.65% (inactive)"},
      {"smiles": "CNC(=O)c1cc2c(cn1)[nH]c1ccccc12", "inhibition of SARS-CoV-2 cytopathic effect": "-0.17% (inactive)"},
      {"smiles": "O=C(Nc1ccc([N+](=O)[O-])cc1Cl)c1cc(Cl)ccc1O", "note": "[niclosamide]", "inhibition of SARS-CoV-2 cytopathic effect": "-2.63% (inactive)"},
      {"smiles": "CS(=O)(=O)c1cc(F)cc2c3c(n(Cc4ccc(Cl)cc4)c12)[C@@H](CC(=O)O)CC3", "note": "[laropiprant]", "inhibition of SARS-CoV-2 cytopathic effect": "-3% (inactive)"}
    ]}
  ]
}
